Results as given in PubChem BioAssay (Tox21).
Inconclusive results are not listed. Unmarked numbers belong to inactive results. Activity calls are given as the source filed them. Calls come from the whole dose curve; as a rule, active = well fitted cell-killing curve with a large enough effect in the repeat runs; inconclusive = weak or mixed curves, or effect the other way; inactive = flat fitted curve, though single readings scatter.

test: qHTS assay to identify small molecule agonists of the androgen receptor (AR) signaling pathway in the presence of an antagonist - cell viability counter screen (AID 1259379); conditions: MDA-kb2 viability, CellTiter-Fluor, 16 h; series mostly up to 92.4 µM; activity change, negative = cytotoxicity: at the top concentration; note: nearly all actives have a fitted effect of over 25% in size;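 for activity change, negative = cytotoxicity: MDA-kb2 human breast cancer cells carrying an MMTV luciferase reporter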
Summary of the method: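 MDA-kb2 viability measured by CellTiter-Fluor fluorescence in the same wells as the luciferase signal; nilutamide 3.0uM final; 15-point compound titration; 16 hr at 37C.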
% is set by controls: 0 for no effect and ±100 for the full control effect; potency is the fitted concentration of half-maximal effect.

Row | SMILES | activity change, negative = cytotoxicity | Potency
1 | Nc1cc(Cl)c(O)c(Cl)c1 | 1.93% | –
2 | Clc1nnc(Cl)c2ccccc12 | – | 15.3 µM (active)
3 | CC(C)(C)c1ccc(C(O)CCCN2CCC(C(O)(c3ccccc3)c3ccccc3)CC2)cc1 (stereo not given) | – | 23.7 µM (active)
4 | CCCCC/C=C\C/C=C\CCCCCCCC(=O)O | – | inactive
5 | OCC(F)(F)F | -0.741% | –
6 | O=C(O)O | -0.506% [at 8.39 µM] | –
7 | Clc1ccnc(Cl)n1 | -1.59% | –
8 | C=CCn1c(=O)n(CC=C)c(=O)n(CC=C)c1=O | -4.37% | –
9 | CC(C)=CCC1=C(O)c2ccccc2C(=O)C1=O | – | 43 µM (active)
10 | O=S(=O)(O)c1ccc(N=Nc2c(O)ccc3ccccc23)cc1 | – | 27.3 µM (active)
11 | CCO[C@@H]1O[C@H](C(COCc2ccccc2)OCc2ccccc2)[C@H](OCc2ccccc2)[C@H]1O (stereo not given in full) | -7.78% [at 42.5 µM] | –
12 | Cc1cc(-c2ccc(N=Nc3cc(S(=O)(=O)O)c4ccccc4c3N)c(C)c2)ccc1N=Nc1cc(S(=O)(=O)O)c2ccccc2c1N | – | 3.88 µM (active)
13 | CCCCN(CCCC)CC(O)c1cc(Cl)cc2c1-c1ccc(Cl)cc1/C2=C/c1ccc(Cl)cc1 (stereo not given) | -13.6% [at 42.5 µM] | –
14 | c1ccc(SSc2ccccc2)cc1 | -10.5% | –
15 | Oc1c(I)cc(Cl)c2cccnc12 | – | 48.5 µM (active)
16 | CC(C)NC[C@@H](O)COc1ccc(CC(N)=O)cc1 | 1.2% [at 42.5 µM] | –
17 | CNC(=O)c1ccccc1Sc1ccc2c(/C=C/c3ccccn3)n[nH]c2c1 | – | 26.6 µM (active)
18 | Cc1cc(C)c(/C=C2\C(=O)Nc3ccccc32)[nH]1 | -10.1% [at 42.5 µM] | –
19 | Nc1ccc(Oc2ccc(Cl)cc2)cc1 | -7.26% | –
20 | C#C[C@]1(OC(C)=O)CC[C@H]2[C@@H]3CCC4=C[C@@H](OC(C)=O)CC[C@@H]4[C@H]3CC[C@@]21C | -6.48% [at 42.5 µM] | –
